About 83,000 compounds went through this panel and 20% of them were active in at least one assay; those are over-represented in the sample as a whole.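 Each cell line was grown in a 96-well plate and treated with one concentration of compound for 48 hours. Values below 10 were considered active.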 Unmarked numbers belong to inactive results. The source made the active and inactive calls.
system: UACC-62 melanoma; assay: NCI-60 one-dose screen, 48 h (100 = growth as untreated, 0 = no growth, -100 = all killed); conditions: 10 µM
Method: Growth inhibition of the UACC-62 human tumor cell line is measured as a screen for anti-cancer activity. Cells are grown in 96 well plates and exposed to the test compound for 48 hours. Compounds are tested at a single concentration, which is 10^-5 M for most compounds. The reported endpoint is percent growth (GI% or GIPRCNT), where numbers from 0 - 100% represent growth inhibition, and numbers from -100% - 0 represent cell death. For example, a value of 40 represents 60% growth inhibition. A value of 0 means no net growth occurred over the course of the experiment. A value of -40 indicates 40% of cells at the beginning of the experiment died by the end of the experiment. A value of -100 means all cells are dead at the end of the experiment.
NCI-60 Human Tumor Cell Lines Screen was performed using the standard one-dose NCI protocol, which is described in more detail at https://dtp.cancer.gov/discovery_development/nci-60/default.htm.
Compounds with GIPRCNT values below 10 were considered active. Activity score was based on GIPRCNT using the following formula: […]
Score is 0 for GIPRCNT values of 100 or above, 50 for GIPRCNT values of 0, and 100 for GIPRCNT values of -100.

SMILES | growth
CC(=O)c1cc(C(=O)N2c3ccccc3Sc3ccccc32)n2ccc(C)cc12 | 23.8%
Cc1ccc(C(C)C)cc1NC(=O)c1ccccc1O | 9.83% (active)
C/C(=C\CC/C=C(\C)CC/C=C(\C)CC[C@@H](O)C(C)(C)O)CC/C=C(\C)CC[C@@H](O)C(C)(C)O | 46.2%
C/C(=N\N=C\c1ccc(N(C)C)cc1)c1ccc2c(c1)Nc1ccccc1S2 | 70.7%
COc1cc(C2CC(c3ccc(C)cc3)=Nc3c(N)nc(N)nc3N2)ccc1Oc1nc(Nc2ccc(F)cc2)nc(N(C)C)n1 (stereo not given) | 77.7%
O=C(CSc1nnc(-c2c[nH]c3ccccc23)n1-c1ccccc1)Nc1ccc(C(=O)/C=C/c2ccc(Br)cc2)cc1 | 66.4%
NS(=O)(=O)c1ccc(N=Nc2c(O)n(CC(=O)Nc3ccccc3Br)c3ccccc23)cc1 | 31.2%
CC(=O)c1ccc(NC(=O)NCn2c(=O)[nH]c3ccccc3c2=O)cc1 | 81.1%
O=C(Nc1ccc(OCC(=O)c2ccccc2)cc1)Nc1ccc(Cl)c(C(F)(F)F)c1 | -21.3% (active)
CN1CCN(c2ccc(C(=O)/C=C/c3cc(C(F)(F)F)ccc3Cl)cc2)CC1 | -79.9% (active)
c1ccc(C(=C(c2ccc(OCCN3CCCCC3)cc2)c2ccc(OCCN3CCCCC3)cc2)C2CCCC2)cc1 | -97.1% (active)
CCNCCCn1c2c(c3cc(OC)c(OC)cc3c1=O)C(=O)c1cc3c(nc1-2)OCO3 | -15.3% (active)
Clc1ccc2c(N/N=C/c3c[nH]c4ccc(Br)cc34)ccnc2c1 | -85.4% (active)
O=C(N=Nc1c(O)[nH]c2ccc(Br)cc12)c1ccc2nc(-c3ccccc3)[nH]c2c1 | -96% (active)
CC(=O)Nc1ccc(-c2cn(-c3cccc(C(=O)Nc4cc(C(F)(F)F)cc(C(F)(F)F)c4)c3)nn2)cn1 | -46.2% (active)
CC(=C(c1ccc(OCCN2CCCCC2)cc1)c1ccc(OCCN2CCCCC2)cc1)c1ccccc1 | -79% (active)
CCOC(=O)C(Cc1ccccc1)N1C(=O)/C(=C/N2N=C(c3ccc(OC)cc3)CC2c2ccc3ccccc3c2)SC1=S (stereo not given) | -76.7% (active)
C=C1CC[C@H](C(=C)C)[C@H]2C=C(C)C(=O)C3=C(C(=O)[C@@](C)(O)C3)[C@H]12 | -53.5% (active)
CCN1CCN(c2ccc(NC(=O)Nc3ccc(-c4cc(C(=O)NC(C)C)c5ncccc5n4)cc3)cc2C(F)(F)F)CC1 | -93.3% (active)
CC[C@]12C=CCN3CC[C@@]4(c5cc(C#CCNc6ccc(C)c(Nc7nccc(-c8cccnc8)n7)c6)c(OC)cc5N(C)[C@H]4[C@@](O)(C(=O)OC)[C@@H]1OC(C)=O)C32 (stereo not given in full) | 69.4%

SMILES | growth
Cc1ccc(CNC(=O)Cc2ccc3c(c2)CN(C2CCC(=O)NC2=O)C3=O)cc1 (stereo not given) | 40.6%
Cc1ccc2nc(-c3ccc(-c4nnc(SCC(=O)Nc5ccc(Br)cc5)o4)cc3)[nH]c2c1 | 57.3%
Cc1ccc(/C(CSc2nnc(-c3c[nH]c4ccccc34)n2-c2ccccc2)=N/O)cc1 | -52.6% (active)
Cc1ccc(-c2cc(-c3cc4ccccc4nc3Cl)[nH]c(=O)n2)cc1 | 19.3%
O=C(CSc1nnc(-c2c[nH]c3ccccc23)n1-c1ccccc1)Nc1ccc(C(=O)/C=C/c2ccc(Cl)cc2)cc1 | 62.8%
COc1ccc(C2N(c3ccc(Br)cc3)N=C(C(C)=O)N2[C@H]2[C@H](OC(C)=O)O[C@H](COC(C)=O)[C@@H](OC(C)=O)[C@@H]2OC(C)=O)cc1 (stereo not given in full) | 56.9%
COc1ccc(/C=C/C(=O)c2ccc(NC(=O)CN3C(=O)NC(C)(c4ccccc4)C3=O)cc2)cc1 (stereo not given) | 50%
O=C(NO)c1ccc(Cn2ccc3c(Nc4ccccc4)ncnc32)cc1 | -49.3% (active)
CC(=C(c1ccc(OCCCN(C)C)cc1)c1ccc(OCCCN(C)C)cc1)c1ccccc1 | -99.3% (active)
COc1ccc(/C(C)=N/N=C2C(=O)N(C)c3ccc(Br)cc32)cc1S(N)(=O)=O | 73.8%
N#Cc1c(NC(=O)c2cccc(C(F)(F)F)c2)sc2c1CCC(O)=C2 | 11.5%
CC(=O)c1cc(C(=O)c2ccc3c(c2)NC(=O)CO3)n2ccc3ccccc3c12 | 94.7%
NC(=Nc1ccc(OCCCCCCCCn2ccnn2)cc1)c1ccccc1 | 41.8%
O=c1cc(-c2ccccc2)oc2cc(OCCCNCc3ccccc3)cc(O)c12 | -55.7% (active)
O=C(CS(=O)(=O)c1oc(-c2ccc(Cl)cc2)nc1S(=O)(=O)c1ccccc1)N1CCCC1 | 47.5%
CC(=C(c1ccc(OCCN2CCCCCC2)cc1)c1ccc(OCCN2CCCCCC2)cc1)c1ccc(Cl)cc1 | -98.3% (active)
CCOC(=O)C1=C(N)N(c2ccc(C)cc2)C2=C(C(=O)CC(C)(C)C2)C1c1ccccc1OC (stereo not given) | 89.8%
S=c1nc(-c2ccccc2)cc(-c2cc3ccccc3nc2Cl)[nH]1 | 43.8%
CN(C)CCNC(=O)OCCCCOc1cc(O)c2c(=O)cc(-c3ccccc3)oc2c1 | -88.4% (active)
COc1ccc(-c2cc(-c3cc(C(=O)c4ccccc4)n4ccc(C)cc34)nc(N)c2C#N)cc1 | 64.6%
